# HCV inh – blocks hepatitis C virus; Huh7.5.1 HCVcc-Cre infection, luciferase reporter, 44 h; AID 651820; 340,000 tested, 3.4% active; Potency, µM (series often up to 41.8 µM), for the others: at the highest dose activity change, negative = inhibition, hits mostly inhibitors; note: potency is the fitted concentration of half-maximal effect
#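 Antiviral activity was scored by luciferase reporter output from cells infected with HCVcc-Cre (~0.5 moi) in presence of compound, 44 h infection period, cells seeded 1,000/well 4 h prior.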
# HCMV antiviral – inhibitors of human cytomegalovirus | HFF cells, HCMV-luciferase reporter, 72 h; active compounds read low | activity change, negative = inhibition, % at 57.5 µM | 410,000 tested, 4.5% active | AID 1259415; in the data active = activity change below about -60%; inconclusive = no clear call, values can overlap the other calls; inactive = above about -39%
#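 Two compound doses tested in HFFs infected with HCMV-luciferase, MOI 1 PFU/cell, 72 h at 37C. Lysate luminescence read with OneGlo; data normalized against buffer-only and 10uM Salinomycin inhibitor controls.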
# AmpC inh no detg – blocks E. coli AmpC beta-lactamase in detergent-free assay; 330,000 tested, 0.52% active; AmpC nitrocefin hydrolysis, absorbance 480 nm, 0.0001% Triton; Potency, µM (top dose mostly 57.1 µM), inactives show at the highest dose activity change, negative = inhibition, actives largely listed as inhibitors; P00811;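 note: potency is the fitted concentration of half-maximal effect; plate controls were no compound for no effect and no enzyme for full effect; nearly all actives have a fitted effect of over 20% in size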
# Target sequence (P00811 whole entry, looked up): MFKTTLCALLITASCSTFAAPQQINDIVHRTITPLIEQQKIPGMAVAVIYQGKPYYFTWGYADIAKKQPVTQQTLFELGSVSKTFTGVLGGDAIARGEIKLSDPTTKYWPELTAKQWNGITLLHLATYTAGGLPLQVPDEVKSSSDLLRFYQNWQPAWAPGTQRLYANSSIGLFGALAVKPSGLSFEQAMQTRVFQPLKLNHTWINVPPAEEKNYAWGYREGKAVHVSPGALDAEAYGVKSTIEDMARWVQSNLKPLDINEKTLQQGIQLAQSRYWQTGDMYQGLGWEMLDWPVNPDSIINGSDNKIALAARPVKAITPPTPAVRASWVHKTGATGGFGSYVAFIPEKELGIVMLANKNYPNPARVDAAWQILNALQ
#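 AmpC (5.3 nM in the dispensed reagent) in 20 mM phosphate pH 7.0 with 0.01% (detergent screen) or 0.0001% Triton X-100 was preincubated with compounds for 15 min at room temperature. Nitrocefin was then added from an 800 uM solution, and hydrolysis was followed at 480 nm.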
# FMDV inh – antivirals against foot and mouth disease virus; FMDV antiviral cell-based qHTS; Potency, µM (series often up to 57.9 µM), without a hit: at the top dose activity change, negative = inhibition, usual class: inhibitors; 410,000 tested, 1.2% active; AID 1159524; calls by dose curve; tested in HEK293T cells; note: read-out not given here; potency is the fitted concentration of half-maximal effect; nearly all actives have a fitted effect of over 45% in size
# AmpC inh detg – blocks E. coli AmpC beta-lactamase in detergent assay. P00811. AmpC hydrolysis of nitrocefin, absorbance 480 nm, 0.01% Triton. Potency, µM (titrated, usually from 114 µM), without a hit: top-dose activity change, negative = inhibition, hits mostly inhibitors. 370,000 tested, 0.041% active. AID 485294;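 note: potency is the fitted concentration of half-maximal effect; 0% = no-compound wells and -100% = no-enzyme wells; nearly all actives have a fitted effect of over 25% in size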
#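 20 mM phosphate pH 7.0 + 0.01% (detergent screen) or 0.0001% Triton X-100; 5.3 nM AmpC reagent; cpd preinc 15 min RT; nitrocefin (800 uM stock) to start; A480 q20 s × 4 min; Activity was normalised to no-enzyme and no-compound control wells.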
# The depositor's hits bear a star; ? = inconclusive; / = no result given. Only some compounds are listed: those with a hit (about 7.3% of all), similar ones and a draw of the others. Unless noted, calls come from the whole dose curve; as a rule, active = well fitted curve in the direction sought with a large enough effect; inconclusive = small, poorly fitted or top-dose-only effect, or another doubt; inactive = no such curve, though single readings can be large; an effect the other way counts as inactive or inconclusive. Unless noted, % is set by controls: 0 for no effect and ±100 for the full control effect.
SMILES,HCV inh,HCMV antiviral,AmpC inh no detg,FMDV inh,AmpC inh detg
CCCCn1nnnc1C(CCSC)N1CCC(n2c(=O)[nH]c3ccccc32)CC1 (centres undefined),/,-22.2,/,-12.7%,/
CCCCn1cc(S(=O)(=O)c2ccc(OC)cc2)c(=O)c2cc(F)c(F)cc21,/,-21.2,/,19.3%,-2.7%
Cc1cc(C(=O)OCC(=O)Nc2cc(S(=O)(=O)N(C)C)ccc2Cl)c2ccccc2n1,11.6%,28.1,-15.9%,-21.1%,-1.1%
O=C1NC(=S)NC(=O)C1=Cc1cccn1-c1ccc(O)cc1,?,-99.4*,-53.3%,20µM*,3.3%
O=C(Cn1cc(C(=O)c2ccco2)c2ccccc21)Nc1ccccc1F,-21.1%,-74.7*,28.2µM*,-24.0%,-2.5%
CCCCCNC(=O)CCn1c(=O)[nH]c2ccccc2c1=O,/,-30.7,/,17.9%,4.4%
COc1cccc(-n2c(SCC(=O)Nc3c(C)cc(C)cc3C)nc3c([nH]c4ccccc43)c2=O)c1,/,-80.3*,/,-5.1%,1.8%
Cc1cnccc1CN(C)Cc1nc(Cc2ccccc2Cl)no1,?,-60.5*,31.9%,?,-6.8%
CCOC(=O)N1CCN(C(=O)c2cccc(N3C(=O)NC4CC3(C)Oc3ccc(Cl)cc34)c2)CC1 (centres undefined),-14.3%,-71.3*,135.8%,?,-4.8%
Cc1ccc(S(=O)(=O)n2nc(-c3ccc(Cl)cc3)nc2NCc2ccc(F)cc2)cc1,/,-4.3,/,-21.1%,20.4%
C=CCc1cccc(/C=N/NC(=O)c2ccccc2Br)c1O,14.1µM*,-99.1*,-54.5%,-22.3%,1.2%
Cc1ccc(S(=O)(=O)N(CC(=O)NC2CC3CCC2C3)c2ccccc2)cc1 (centres undefined),/,-16.7,/,-1.3%,/
CCC(c1nnnn1Cc1ccccc1)N1CCC(n2c(=O)[nH]c3ccccc32)CC1 (centres undefined),/,-60.6*,/,?,/
CN(CCC#N)C(=O)COC(=O)c1ccc2[nH]c3c(c2c1)CCCC3,?,-72.6*,27.3%,9.3%,-1.6%
CC(c1ccccc1)N(NC(=O)C(O)(c1ccccc1)c1ccccc1)C(=O)c1ccccc1 (centres undefined),?,-74.2*,-16.2%,-11.9%,?
C=CCc1cccc(/C=N/NC(=O)C(C)Nc2ccc(C)cc2)c1O (centres undefined),10µM*,-89.4*,-57.2%,?,-3.5%
COc1cc(-c2cccc(Cl)c2)cc2c1OCCN(C(=O)CCn1ccc(C)n1)C2,/,/,/,-14.8%,/
O=C(COc1coc(CN2CCN(c3ccccc3)CC2)cc1=O)Nc1ccc(F)cc1,?,-83.3*,-3.2%,-21.5%,0.0%
COc1cc(/C=C2/SC(=O)NC2=O)ccc1Oc1ccc([N+](=O)[O-])cc1[N+](=O)[O-],-7.4%,-35.2,-55.6%,?,0.0%
O=C(c1ccc(Cl)cc1)c1ccc(Oc2cc(NN3CCCCC3)c([N+](=O)[O-])cc2[N+](=O)[O-])cc1,7.1%,-3.1,-44.3%,-5.4%,2.3%
COc1ccc(/C=C/C(=O)c2ccc([N+](=O)[O-])o2)cc1OC,5.62µM*,-103.6*,1.0%,35.5µM*,-14.5%
CN(C)S(=O)(=O)N1CCN(C(=O)N2CCCCC2)CC1,-2.2%,38.7,-10.6%,/,-13.4%
O=C1/C(=C/c2ccccc2)SC(=S)N1CC(=O)N1CCCCC1c1cccnc1 (centres undefined),?,-90.1*,58.6%,?,0.5%
CN(C)c1oc(-c2ccccc2Cl)nc1S(=O)(=O)c1ccccc1,-12.6%,54.9,-15.6%,12.0%,-9.2%
Cc1ccc(NC(=O)c2ccc(OCC3CCCO3)cc2)cc1 (centres undefined),-8.9%,47.9,-18.7%,-14.4%,?
SMILES,HCV inh,HCMV antiviral,AmpC inh no detg,FMDV inh,AmpC inh detg
Cc1cccc(N(C(=O)c2csnn2)C(C(=O)NC2CCCCC2)c2ccncc2)c1 (centres undefined),13.3%,-19.9,13.1%,1.5%,?
CCCCn1nnnc1C(C1CC1)N1CCC(n2c(=O)[nH]c3ccccc32)CC1 (centres undefined),/,-17.0,/,-14.6%,/
Cc1ccc(NC(=O)c2ccccc2OCC(=O)Nc2ccccc2F)cc1S(=O)(=O)N(C)C,?,0.0,-21.3%,39.8%,?
O=C(c1cccs1)N1N=C(c2ccccc2)CC1c1ccccc1O (centres undefined),-14.0%,-60.5*,15.8µM*,1.9%,8.5%
CN(C)CCCn1c2c3ccccc3ccc2c2oc(=O)c3ccccc3c21,?,-91.8*,/,-8.3%,/
Cc1ccc(NC(=O)COc2ccc(-c3nn(C)c(=O)c4ccccc34)cc2)c(C)c1,/,-39.9,/,?,21.8%
O=C(c1c(F)cccc1F)N1CCCC(c2nc(-c3ccc(Cl)cc3)no2)C1 (centres undefined),11.2µM*,-15.5,57.4%,1.2%,-10.2%
CC(=O)N1c2ccc(S(=O)(=O)N3CCOCC3)cc2CC1C (centres undefined),11.9%,51.6,-1.7%,4.8%,0.4%
Cc1nn(-c2ccccc2)nc1C(=O)Nc1ccc2c(c1)OCCO2,?,-15.3,-14.0%,4.2%,-12.3%
Cc1ccc(OCCOC(=O)c2cc(S(=O)(=O)N3CCCCC3)ccc2N2CCOCC2)cc1,?,-39.5,62.4%,?,?
C=CCn1c(=N)n(CC(=O)c2ccc(Cl)cc2)c2ccccc21,?,-19.3,-34.3%,-10.3%,0.5%
Cc1ccc(-c2ccc(=O)n(CC(=O)NCc3ccc(F)cc3)n2)cc1,2.0%,-23.6,10.4%,-6.6%,-7.8%
Cc1ccc(OC2=NS(=O)(=O)c3ccccc32)cc1,6.1%,-20.9,-17.0%,8.0%,-4.6%
CCOc1ccc(CCNC(=O)CN2CCN(Cc3ccccc3F)C2=O)cc1OCC,11.2µM*,-2.6,49.2%,5.5%,?
COc1ccc(/C=C2\SC(=S)N(CCCC(=O)N3CCCCC3CCO)C2=O)cc1 (centres undefined),-15.2%,-99.8*,171.5%,-15.6%,2.5%
COc1ccc(C(=O)Nc2ccc(Cl)c(S(=O)(=O)N3CCOCC3)c2)cc1,8.91µM*,-76.0*,-7.5%,25.1µM*,/
C/C(=N\NC(=S)NCc1ccccc1)c1ccc2ccccc2c1,?,-23.7,25.1µM*,-5.9%,-1.4%
O=C(CN1CCCC1)Nc1nc(-c2ccc3c(c2)CCN3C(=O)c2ccccc2F)cs1,10µM*,/,33.9%,3.0%,-3.7%
CCOc1ccccc1NC(=S)N1CCCCCC1,-1.6%,-38.9,-21.9%,4.3%,?
Cc1cc(C(=O)N2CCN(C(c3ccccc3)c3ccccc3)CC2)no1,?,-17.8,83.5%,?,-0.9%
O=C(NCC1CCCCC1)c1cc(S(=O)(=O)N2CCOCC2)ccc1F,4.2%,1.1,-0.4%,3.7%,7.6%
